35 targets from the supplement of paper PMC11006884 can be followed below.

Targets with a hit are over-represented here; the source holds about 6,500 in all. About 2% of all pairs of compound and target were hits. A number with no mark means an inactive call.

Compound in the assay: COC(=O)C#Cc1ccccc1 [methyl 3-phenylpropiolate]
Kind of assay: log2 ratio of iodoacetamide-alkyne labeling of the cysteine site, DMSO over compound (competition); higher = stronger covalent engagement of the cysteine by the compound, active = 1 or more. The conditions noted are these: 500 µM; treatment time 1 h; system: HEK293T cell lysate. A digest of the protocol:
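Three replicates, each with duplicate channels, were prepared from HEK293T lysate (2 mg/mL) treated with vehicle or electrophile at 500 µM for 1 h at ambient temperature. Iodoacetamide alkyne was then applied for 1 h, and samples were clicked to sCIP-TMT reagents, pooled, trypsin-digested overnight at 37 °C, enriched on streptavidin, acid-eluted and analysed on Orbitrap Eclipse LC-MS/MS with FAIMS, with FragPipe quantification. The log2 competition ratio per cysteine is the mean control-channel divided by the mean compound-channel reporter intensity. Cysteines quantified in only one replicate were left out.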

Chain of UniProt Q04726 (Q04726 whole entry): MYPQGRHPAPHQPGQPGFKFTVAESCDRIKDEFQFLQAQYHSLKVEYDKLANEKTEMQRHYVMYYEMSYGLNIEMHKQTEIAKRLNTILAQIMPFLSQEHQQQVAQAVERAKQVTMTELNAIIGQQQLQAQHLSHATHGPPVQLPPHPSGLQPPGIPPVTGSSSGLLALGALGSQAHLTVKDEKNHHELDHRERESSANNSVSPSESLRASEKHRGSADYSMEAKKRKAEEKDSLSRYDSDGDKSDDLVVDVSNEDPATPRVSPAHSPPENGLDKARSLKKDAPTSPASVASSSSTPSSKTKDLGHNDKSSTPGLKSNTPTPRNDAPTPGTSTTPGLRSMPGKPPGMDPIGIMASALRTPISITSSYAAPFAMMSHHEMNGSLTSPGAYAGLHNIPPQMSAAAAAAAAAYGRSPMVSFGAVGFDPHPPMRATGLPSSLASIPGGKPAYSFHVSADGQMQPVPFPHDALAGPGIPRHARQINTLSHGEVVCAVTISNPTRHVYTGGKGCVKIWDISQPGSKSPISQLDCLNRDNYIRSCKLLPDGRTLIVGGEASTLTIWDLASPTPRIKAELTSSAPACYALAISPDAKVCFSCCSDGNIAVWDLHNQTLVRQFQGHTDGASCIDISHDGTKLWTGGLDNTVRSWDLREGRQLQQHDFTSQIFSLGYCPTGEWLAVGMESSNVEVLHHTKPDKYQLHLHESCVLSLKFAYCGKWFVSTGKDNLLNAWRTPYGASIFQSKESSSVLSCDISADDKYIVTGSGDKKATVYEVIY
Chain of UniProt Q13190 (Q13190 whole entry): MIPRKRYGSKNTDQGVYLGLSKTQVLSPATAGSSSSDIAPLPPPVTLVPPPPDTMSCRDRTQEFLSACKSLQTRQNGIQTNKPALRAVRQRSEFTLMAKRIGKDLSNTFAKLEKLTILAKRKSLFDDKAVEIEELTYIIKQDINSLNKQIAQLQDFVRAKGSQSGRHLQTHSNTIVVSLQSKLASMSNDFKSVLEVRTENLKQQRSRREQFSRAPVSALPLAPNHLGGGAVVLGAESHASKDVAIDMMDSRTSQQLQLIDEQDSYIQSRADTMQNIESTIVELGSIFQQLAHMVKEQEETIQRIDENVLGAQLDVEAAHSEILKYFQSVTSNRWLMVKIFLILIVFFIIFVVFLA
Chain of UniProt Q5M775 (Q5M775 whole entry, looked up): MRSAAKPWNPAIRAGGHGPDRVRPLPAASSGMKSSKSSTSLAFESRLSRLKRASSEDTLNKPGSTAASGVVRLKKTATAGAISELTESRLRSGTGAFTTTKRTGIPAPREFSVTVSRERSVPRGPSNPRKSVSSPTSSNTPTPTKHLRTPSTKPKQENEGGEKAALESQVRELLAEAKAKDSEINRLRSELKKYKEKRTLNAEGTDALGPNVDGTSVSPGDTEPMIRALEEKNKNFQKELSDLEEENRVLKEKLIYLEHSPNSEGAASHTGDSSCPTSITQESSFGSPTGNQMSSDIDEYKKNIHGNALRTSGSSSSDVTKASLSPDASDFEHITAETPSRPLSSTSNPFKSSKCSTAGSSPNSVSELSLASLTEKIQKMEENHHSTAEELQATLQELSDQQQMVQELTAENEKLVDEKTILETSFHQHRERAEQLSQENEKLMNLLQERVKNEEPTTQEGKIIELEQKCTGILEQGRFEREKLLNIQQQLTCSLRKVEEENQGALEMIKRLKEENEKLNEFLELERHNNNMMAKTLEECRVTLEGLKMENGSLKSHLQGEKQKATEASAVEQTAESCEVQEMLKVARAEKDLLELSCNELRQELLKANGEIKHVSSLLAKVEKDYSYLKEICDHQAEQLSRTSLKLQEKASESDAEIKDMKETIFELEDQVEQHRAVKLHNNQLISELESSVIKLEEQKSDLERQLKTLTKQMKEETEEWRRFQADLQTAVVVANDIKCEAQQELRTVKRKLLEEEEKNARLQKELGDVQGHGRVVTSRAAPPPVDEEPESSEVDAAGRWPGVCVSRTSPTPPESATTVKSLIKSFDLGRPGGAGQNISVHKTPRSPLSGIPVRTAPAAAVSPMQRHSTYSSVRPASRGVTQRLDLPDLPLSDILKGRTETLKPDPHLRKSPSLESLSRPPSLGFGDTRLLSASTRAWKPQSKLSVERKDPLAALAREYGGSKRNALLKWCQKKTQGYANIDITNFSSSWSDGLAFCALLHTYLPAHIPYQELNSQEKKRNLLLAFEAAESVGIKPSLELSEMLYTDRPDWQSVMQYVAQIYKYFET
Chain of UniProt P52789 (P52789 whole entry, looked up): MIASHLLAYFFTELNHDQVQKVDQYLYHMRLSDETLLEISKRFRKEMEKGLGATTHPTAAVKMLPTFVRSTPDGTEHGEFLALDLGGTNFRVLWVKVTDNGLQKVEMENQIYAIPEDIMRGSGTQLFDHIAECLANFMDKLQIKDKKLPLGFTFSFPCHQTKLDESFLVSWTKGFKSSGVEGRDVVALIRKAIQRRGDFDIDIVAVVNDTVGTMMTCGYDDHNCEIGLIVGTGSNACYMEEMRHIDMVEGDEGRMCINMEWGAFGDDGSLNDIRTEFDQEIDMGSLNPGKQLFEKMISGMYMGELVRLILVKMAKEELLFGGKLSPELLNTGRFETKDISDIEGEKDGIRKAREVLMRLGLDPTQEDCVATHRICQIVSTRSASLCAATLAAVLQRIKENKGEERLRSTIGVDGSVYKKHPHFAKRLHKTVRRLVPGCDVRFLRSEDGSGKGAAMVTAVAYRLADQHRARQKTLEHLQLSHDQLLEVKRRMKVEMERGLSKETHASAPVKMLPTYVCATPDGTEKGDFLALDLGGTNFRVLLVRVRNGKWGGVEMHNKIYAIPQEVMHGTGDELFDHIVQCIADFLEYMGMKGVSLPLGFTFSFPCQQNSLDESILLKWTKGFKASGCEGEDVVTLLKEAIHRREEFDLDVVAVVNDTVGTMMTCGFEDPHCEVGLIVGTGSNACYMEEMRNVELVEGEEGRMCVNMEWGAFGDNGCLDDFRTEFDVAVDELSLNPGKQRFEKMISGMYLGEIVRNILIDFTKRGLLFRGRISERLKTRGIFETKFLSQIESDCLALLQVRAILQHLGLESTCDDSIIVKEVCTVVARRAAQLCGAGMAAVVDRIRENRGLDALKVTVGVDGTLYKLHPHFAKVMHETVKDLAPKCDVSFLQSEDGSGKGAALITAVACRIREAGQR
Chain of UniProt Q13057 (Q13057 whole entry, looked up): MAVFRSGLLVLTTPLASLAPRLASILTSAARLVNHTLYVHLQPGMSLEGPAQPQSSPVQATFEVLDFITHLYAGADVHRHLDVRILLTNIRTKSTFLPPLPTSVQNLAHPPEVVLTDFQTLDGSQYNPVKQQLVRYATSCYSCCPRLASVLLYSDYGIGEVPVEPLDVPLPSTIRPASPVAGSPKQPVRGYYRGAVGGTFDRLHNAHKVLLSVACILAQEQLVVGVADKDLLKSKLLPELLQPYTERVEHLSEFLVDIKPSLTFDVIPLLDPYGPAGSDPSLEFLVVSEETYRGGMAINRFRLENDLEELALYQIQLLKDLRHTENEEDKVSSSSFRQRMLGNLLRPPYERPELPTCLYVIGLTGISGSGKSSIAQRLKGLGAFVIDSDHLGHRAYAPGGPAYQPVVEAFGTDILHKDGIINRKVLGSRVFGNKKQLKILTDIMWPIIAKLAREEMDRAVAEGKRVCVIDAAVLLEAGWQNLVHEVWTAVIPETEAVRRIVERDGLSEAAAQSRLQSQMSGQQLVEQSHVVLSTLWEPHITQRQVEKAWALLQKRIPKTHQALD
Chain of UniProt Q14781 (Q14781 whole entry, looked up): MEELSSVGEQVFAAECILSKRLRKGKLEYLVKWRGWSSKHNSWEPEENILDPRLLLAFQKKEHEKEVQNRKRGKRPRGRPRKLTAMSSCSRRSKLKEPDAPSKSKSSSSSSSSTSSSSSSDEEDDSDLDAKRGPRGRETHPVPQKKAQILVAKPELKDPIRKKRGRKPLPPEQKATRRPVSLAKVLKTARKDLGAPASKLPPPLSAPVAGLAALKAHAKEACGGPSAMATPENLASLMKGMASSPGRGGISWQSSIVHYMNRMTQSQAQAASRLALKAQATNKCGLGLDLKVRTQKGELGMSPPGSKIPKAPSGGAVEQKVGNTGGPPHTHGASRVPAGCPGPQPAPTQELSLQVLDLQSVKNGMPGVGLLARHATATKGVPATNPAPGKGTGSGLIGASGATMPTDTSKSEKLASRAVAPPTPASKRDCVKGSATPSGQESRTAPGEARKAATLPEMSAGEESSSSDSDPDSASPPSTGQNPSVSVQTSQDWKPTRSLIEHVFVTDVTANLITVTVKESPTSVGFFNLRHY
Chain of UniProt P53701 (P53701 whole entry, looked up): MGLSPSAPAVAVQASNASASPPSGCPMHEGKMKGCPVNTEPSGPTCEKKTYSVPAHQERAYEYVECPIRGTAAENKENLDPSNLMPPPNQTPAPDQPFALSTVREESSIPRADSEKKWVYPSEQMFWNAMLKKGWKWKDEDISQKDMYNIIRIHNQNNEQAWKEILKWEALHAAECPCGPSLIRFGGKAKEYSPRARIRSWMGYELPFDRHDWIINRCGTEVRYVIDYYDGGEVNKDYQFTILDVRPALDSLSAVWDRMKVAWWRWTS
Chain of UniProt P53384 (P53384 whole entry, looked up): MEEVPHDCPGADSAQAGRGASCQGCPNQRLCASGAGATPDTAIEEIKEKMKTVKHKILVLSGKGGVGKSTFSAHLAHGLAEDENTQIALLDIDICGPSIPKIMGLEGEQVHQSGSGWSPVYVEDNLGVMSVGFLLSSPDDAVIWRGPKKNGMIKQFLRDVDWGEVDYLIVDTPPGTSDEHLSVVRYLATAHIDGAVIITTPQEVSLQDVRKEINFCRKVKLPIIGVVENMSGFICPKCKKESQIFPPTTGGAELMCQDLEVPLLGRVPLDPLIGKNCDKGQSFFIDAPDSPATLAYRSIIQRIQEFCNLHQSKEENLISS
Chain of UniProt P62633 (P62633 whole entry, looked up): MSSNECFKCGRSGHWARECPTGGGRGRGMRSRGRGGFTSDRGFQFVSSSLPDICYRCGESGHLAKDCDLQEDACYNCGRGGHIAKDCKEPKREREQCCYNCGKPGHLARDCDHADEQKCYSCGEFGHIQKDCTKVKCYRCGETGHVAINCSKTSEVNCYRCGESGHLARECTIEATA

As to STX5 C68 (UniProt Q13190), the “log2 ratio of iodoacetamide-alkyne labeling” value (shortened to “log2 ratio”) was 0.4.

For the target CNBP C6 (UniProt P62633), the “log2 ratio” value was 0.0447. The figure for CBX2 C340 (UniProt Q14781) is 0.654; for PMPCA C466 (UniProt Q10713) it is 0.00592; for CNN3 C173 (UniProt Q15417) it is 1.01 (active). The figure for UniProt Q02040_C542 is 0.763.

In the case of GRB2 C32 (UniProt P62993), the “log2 ratio” value was 0.167. The figure for NUP98 C1027 (UniProt P52948) is 0.378; for HK2 C158 (UniProt P52789) it is 0.246. The figure for UniProt P61163_C34 is 0.205; for CDK5 C157 (UniProt Q00535) it is 0.141.

As for HCCS C66 (UniProt P53701), the “log2 ratio” value was 0.724. The figure for UniProt Q13247_C121 is -0.0624. The same measure for TLE3 C528 (UniProt Q04726): 1.34 (active); for SPECC1 C740 (UniProt Q5M775): -0.0117; for ERCC6L C356 (UniProt Q2NKX8): 0.193.

With UniProt P62306_C66, the “log2 ratio” value was 0.0671. The figure for UniProt Q12905_C271 is 0.137; for EXOSC9 C9 (UniProt Q06265) it is 0.307; for RPL7A C174 (UniProt P62424) it is -0.0802. Consider AARS2 C750 (UniProt Q5JTZ9), for which the “log2 ratio” value is 0.846. GABPA C338 (UniProt Q06546): the “log2 ratio” value is 0.308. As for YARS C250 (UniProt P54577), the “log2 ratio” value is 0.0441.

Consider EXOSC7 C85 (UniProt Q15024), for which the “log2 ratio” value is -0.0747. The same measure for NUBP1 C31 (UniProt P53384): 0.626; for LGALS3BP C489 (UniProt Q08380): 1.72 (active); for TBL3 C696 (UniProt Q12788): 0.373. The same measure for HNRNPUL2 C308 (UniProt Q1KMD3): 0.826; for UniProt P60891_C230: 0.704. The figure for PTPN13 C937 (UniProt Q12923) is 0.773; for COASY C144 (UniProt Q13057) it is 1.16 (active). Regarding FHL1 C191 (UniProt Q13642), the “log2 ratio” value was -0.117. The figure for HMGCS1 C86 (UniProt Q01581) is 0.0742; for EFTUD2 C144 (UniProt Q15029) it is 0.297; for UniProt Q15042_C873 it is 0.165.
